Screening data deposited in PubChem by National Center for Advancing Translational Sciences (NCATS).
DT40 TDP1 no CPT – qHTS for Inhibitors of human tyrosyl-DNA phosphodiesterase 1 (TDP1): qHTS in cells in absence of CPT. AID 686978, 2013. DT40 Tdp1-/- hTDP1 cells, no CPT, ATP luminescence, 48 h. Potency, µM (doses to about 46.2 µM), for the others: at the top dose activity change, negative = growth inhibition, most hits filed as inhibitors. 420,000 tested, 15% active; also: nearly all actives have a fitted effect of over 55% in size
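Readout: luminescence from CellTiter-Glo after 30 min in the dark at RT. Cells: DT40 Tdp1-/- with stable hTDP1, 400/well. Exposure: compounds alone, ≥48 hr, 37 °C.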
KB-V1 cytotox – qHTS assay for MDR1-selective chemotherapeutics: Primary screen using the drug-selected MDR subline cells KB-V1. Potency, µM (highest dose often 46.1 µM), hits mostly cytotoxic. AID 1347076, 2019. 400,000 tested, 3.4% active. KB-V1 MDR cells viability, CellTiter-Glo, 72 h; also: nearly all actives have a fitted effect of over 60% in size
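Readout: CellTiter-Glo luminescence, 10 min after addition. Cells: KB-V1 MDR subline, 72 h at 37 degrees C with compound. Analysis: corrected, normalized data fitted to concentration-effect curves.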
DT40 TDP1 CPT – qHTS for Inhibitors of human tyrosyl-DNA phosphodiesterase 1 (TDP1): qHTS in cells in presence of CPT | 420,000 tested, 12% active | chicken DT40 Tdp1-/-;hTDP1 cells + 20 nM CPT, ATP luminescence, 48 h | AID 686979, 2013 | Potency, µM (titrated, usually from 46.2 µM), for inactives: at the highest dose activity change, negative = growth inhibition, actives largely listed as inhibitors; also: nearly all actives have a fitted effect of over 55% in size
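Chicken DT40 Tdp1-/- cells stably complemented with human TDP1 were seeded at 400 cells/well in medium containing 20 nM camptothecin, exposed to pin-transferred compounds, and grown at 37 °C for at least 48 hr. Viability was read as ATP luminescence.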
KB-3-1 cytotox – qHTS assay for MDR1-selective chemotherapeutics: Primary screen using the parental adenocarcinoma cell KB-3-1. KB-3-1 viability, CellTiter-Glo ATP luminescence, 72 h. Potency, µM (series often up to 46.1 µM), most hits filed as cytotoxic. 400,000 tested, 1.4% active; also: nearly all actives have a fitted effect of over 60% in size
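Screening of KB-3-1 cells (DMEM, 10% FBS, phenol-red free) ran from lowest to highest compound concentration; after 72 h at 37 °C viability was read luminescently and curves fitted.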
HT1080 IDH1KD tx – qHTS for induction of synthetic lethality in tumor cells producing 2HG: qHTS for the HT-1080-IDH1KD cell line. HT-1080 IDH1 knockdown viability, ATP luminescence, 48 h. Potency, µM (highest dose often 46.1 µM), for inactives: top-dose activity, negative = toxicity, hits mostly cytotoxic. 360,000 tested, 2% active. AID 686971, 2013;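 also: 0% = DMSO wells and -100% = cell-free medium wells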
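In this qHTS, HT-1080 cells depleted of IDH1 are exposed for 48 h at 37 °C to compound titrations. Toxicity is scored from CellTiter-Glo luminescence, with DMSO as full viability and medium alone as none.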
HT1080NT lethal – qHTS for induction of synthetic lethality in tumor cells producing 2HG: qHTS for the HT-1080-NT fibrosarcoma cell line | HT-1080-NT fibrosarcoma viability, CellTiter-Glo ATP luminescence, 48 h | Potency, µM (series often up to 46.1 µM), for the others: at the highest dose activity, negative = less viability, usual class: cytotoxic | 360,000 tested, 1.6% active | AID 686970, 2013;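 also: NT is the 2HG producing partner of a matched IDH1 knockdown line; 0% = DMSO-treated cells and -100% = media-only wells without cells; nearly all actives have a fitted effect of over 55% in size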
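Viability of the 2HG-overproducing fibrosarcoma line after 48 hours of compound exposure at 37 degrees C was determined by luminescence with CellTiter-Glo, and concentration-effect curves were then fitted and categorized.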
* hit, by the source's call; i = inactive; ? = inconclusive; . = no result shown; [ ] = another dose, or the depositor's remark. Shown are actives, neighbours in structure and some others; about 19% of the full set was active somewhere. Calls follow the shape of the dose curve; as a rule, active = well fitted curve in the direction sought with a large enough effect; inconclusive = small, poorly fitted or top-dose-only effect, or another doubt; inactive = no such curve, though single readings can be large; an effect the other way counts as inactive or inconclusive. Unless noted, % is scaled to controls: 0 for no effect and ±100 for the full control effect; potency is read from the fitted curve at half-maximal effect.

SMILES | DT40 TDP1 no CPT | KB-V1 cytotox | DT40 TDP1 CPT | KB-3-1 cytotox | HT1080 IDH1KD tx | HT1080NT lethal
Cc1nnc(SCC(=O)N2CC(=O)Nc3ccccc32)n1Cc1ccccc1 | -2% | i | 2% | i | -2% | 0%
O=C(NCC1CCC2(CCN(Cc3cccc4ncccc34)CC2)O1)c1ccccc1 (configuration not stated) | -18% | . | -17%[9.04 µM] | . | . | .
CC1(C(=O)NCc2cccc3ccccc23)CCN1C(=O)C1(c2ccccc2)CC1 (configuration not stated) | ? | i | ? | i | 16% | 20%
O=[N+]([O-])c1cccc2nc(-c3ccccc3)c(-c3ccccc3)nc12 | ? | i | ? | i | -9% | -11%
Cc1cc(NC(=O)c2cc(-c3ccc(OC(C)C)cc3)nc3ccccc23)no1 | 8.2µM* | ? | -61% | i | -10% | -1%
Cc1csc(NC(=O)C(Cc2ccccc2)n2cccc2)n1 (configuration not stated) | ? | i | 29µM* | i | -9% | -16%
COc1ccccc1NC(=O)Cn1cnc2c(cnn2-c2ccc(C)c(C)c2)c1=O | ? | 13µM* | -29% | i | -15% | 0%
COc1cc2c(NC3CCN(C)CC3)nc(N3CCCN(C)CC3)nc2cc1OCCN(C)CCN(C)C | -9% | i | -8% | i | . | .
COc1ccc(CCN(Cc2cccs2)S(=O)(=O)c2ccc(S(=O)(=O)N3CCCCCC3)cc2)cc1OC | 9.2µM* | ? | ? | i | 18% | 1%
COc1cc(/C=C2/SC(=S)N(Cc3ccccc3)C2=O)ccc1OCC(=O)O | 3% | i | 1% | i | -25% | -4%
COC(=O)C(C(=O)OC)C(C[N+](=O)[O-])c1ccc(OC)c(OC)c1 (configuration not stated) | ? | i | -24% | i | 15% | 4%
O=C1N[C@H](Cc2ccccc2)COC(=O)[C@H](Cc2ccc(F)cc2)C/C=C\C[C@@H]1CC(=O)N(CCO)Cc1ccccc1 | 16µM* | i | ? | ? | ? | ?
CC(=O)Nc1cc(C(=O)OC(C(=O)c2ccccc2)c2ccccc2)ccc1C (configuration not stated) | -22% | 16µM* | -7% | i | -2% | -2%
O=C(NCCC1CCCCN1S(=O)(=O)c1ccc(F)cc1)C(=O)NC1CCCC1 (configuration not stated) | ? | i | ? | i | -4% | 1%
CCCCNC(=O)C1C(c2ccc(C(F)(F)F)cc2)=Nc2ccccc2N1C(=O)C1CCN(C(C)=O)CC1 (configuration not stated) | -28% | i | -18% | i | -14% | -14%
O=C(O)CSC1CC(=O)N(c2ccc(Cl)c(Cl)c2)C1=O (configuration not stated) | -27% | i | -5% | i | 17% | 13%
COc1ccc(CCNC(=O)c2cnn3ccccc23)c(OC)c1OC | 23µM* | i | ? | i | 12% | 24%
COc1cc(C(=O)OCC(=O)Nc2sccc2C(N)=O)cc(OC)c1OC | 3.7µM* | ? | 4.6µM* | 16µM* | 7.3µM* | ?
CCN1C(N(C)CCc2cccs2)=N[C@@H](c2ccccc2)C(C(=O)OC)=C1C | ? | i | ? | i | 3% | 8%
Cc1ccc(-c2nc(SCC(=O)Nc3cc(C)on3)c3c(=O)n(C)c(=O)n(C)c3n2)cc1 | 15µM* | ? | 12µM* | i | 1% | -2%
COc1ccc(C(=O)NC2CC2)cc1OC1CCN(Cc2cc(C)cc(C)c2)CC1 | ? | i | ? | i | -1% | 1%
Cc1c(Cl)cccc1NC(=O)Cn1c(=O)n(Cc2ccco2)c(=O)c2sc3ccccc3c21 | ? | i | ? | i | . | .
O=C(Cc1ccc(S(=O)(=O)N2CCOCC2)s1)N1CCN(S(=O)(=O)c2ccc(Cl)cc2)CC1 | 23µM* | i | 23µM* | i | -13% | -4%[9.24 µM]
COc1ccccc1CCNC(=O)C1CCN(c2nnc(-n3cccc3CNc3ccc(C)cc3)s2)CC1 | 23µM* | . | 18µM* | . | . | .
C=CCNc1nc(Nc2ccc([N+](=O)[O-])cc2)nc(N2CCCC2)n1 | ? | ? | 15µM* | i | 7% | 10%
SMILES | DT40 TDP1 no CPT | KB-V1 cytotox | DT40 TDP1 CPT | KB-3-1 cytotox | HT1080 IDH1KD tx | HT1080NT lethal
O=C(Nc1ccc(S(=O)(=O)N2CCCC2)cc1)c1ccc2c(=O)n3c(nc2c1)CCCCC3 | 16µM* | i | ? | i | 2% | 4%
COC(=O)c1c(SCC(=O)Nc2ccccc2OC)[nH]c2ccccc2c1=O | ? | ? | 23µM* | ? | . | .
CC(=O)n1cc(/C=N/NC(N)=S)c2ccccc21 | -102% | 5.2µM* | ? | ? | 6% | 18%
CCn1ccc2cc(S(=O)(=O)N3CCCN(C(=O)NCC(=O)OC)CC3)ccc21 | . | i | . | i | . | .
NNC(=O)COc1ccc(C(F)(F)F)cc1 | -15% | i | 3% | i | 8% | 0%
CCOC(=O)C1CCCN(C(=O)c2cc3cc(OC)c(OC)cc3[nH]2)C1 (configuration not stated) | -21% | i | -2% | i | 0% | 4%
CCOc1ccccc1C(=O)NC1CC2CCCC(C1)N2Cc1nnnn1Cc1ccco1 (configuration not stated) | 16µM* | ? | ? | i | 8% | 0%
Cc1noc(C)c1C(=O)N1CCC1(C)C(=O)NS(=O)(=O)c1ccccc1Cl (configuration not stated) | 4% | i | -9% | i | 10% | 19%
Cc1ccccc1CCNC(=O)c1cc(C2CC2)nc2c1cnn2C(C)C | ? | ? | 21µM* | i | 0% | -11%
C=CCOC(=O)C1=C(C)OC(N)=C(C#N)C1c1ccc(OC)c(CSc2ccccn2)c1 (configuration not stated) | -28% | ? | -12% | i | 0% | 0%
Cc1cc([N+](=O)[O-])ccc1NC(=O)CSc1nccn1C | . | i | . | i | . | .
Cc1cc(C)c(NC(=O)CSc2nnc3[nH]c(=O)cc(C)n23)c(C)c1 | 2% | . | -4% | . | . | .
CN1C(=O)NC2(O)C(=O)c3ccccc3C12O (configuration not stated) | 10µM* | i | 12µM* | i | ? | 3%
